This is a sample that favours compounds with a hit; in the whole collection about 5.4% have one here.
rCAG RNA binder: binds r(CAG) RNA repeats; r(CAG) RNA repeat, TO-PRO-1 dye displacement fluorescence; inhibition, % at 3 µM; hit rate 1.3% among 370,000;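 active = inhibition above the plate cutoff, the mean of all test compounds on that plate plus 3 SD, cut at about 35% in these data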;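 note: 0% = DMSO alone and 100% = 100 µM mitoxantrone as full dye displacement; higher means more dye released from RNA so lower well fluorescence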
ALR inh: human ALR oxidase inhibition via reduced H2O2; P55789; purified ALR, DTT oxidation, H2O2 HRP-luminol luminescence; inhibition, % (test concentration not listed); hit rate 3.8% among 290,000;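 active = mean replicate inhibition above about 79%, with every replicate also reaching it, limit read from the data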
PHOSPHO1 inh: inhibitors of human PHOSPHO1 phosphatase; Q8TCT1; recombinant PHOSPHO1, absorbance phosphatase assay; inhibition, % at 13.3 µM; hit rate 1.1% among 290,000; AID 1565; in the data active = inhibition above about 60%
A3A deaminase: inhibitors of human APOBEC3A DNA deaminase | P31941 | recombinant A3A, FAM/TAMRA ssDNA deamination fluorescence | inhibition, % at 20 µM | hit rate 0.41% among 330,000 | AID 493011;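 active = at least 40% inhibition at 20 µM here, with at most 30% in a related deaminase screen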;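 note: plate controls were A3A with DMSO for no effect and wells lacking A3A enzyme for full effect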
A3G deaminase: inhibitors of human APOBEC3G DNA deaminase; Q9HC16; recombinant A3G, ssDNA deamination FAM/TAMRA fluorescence; inhibition, % at 20 µM; hit rate 0.28% among 330,000; AID 493012;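 active = inhibition of at least 40% at 20 µM, with no more than 30% in the related APOBEC3A deaminase screen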;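 note: plate controls were DMSO wells with A3G for no effect and wells lacking A3G enzyme for full effect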
Target sequence (Q9HC16 whole entry, looked up): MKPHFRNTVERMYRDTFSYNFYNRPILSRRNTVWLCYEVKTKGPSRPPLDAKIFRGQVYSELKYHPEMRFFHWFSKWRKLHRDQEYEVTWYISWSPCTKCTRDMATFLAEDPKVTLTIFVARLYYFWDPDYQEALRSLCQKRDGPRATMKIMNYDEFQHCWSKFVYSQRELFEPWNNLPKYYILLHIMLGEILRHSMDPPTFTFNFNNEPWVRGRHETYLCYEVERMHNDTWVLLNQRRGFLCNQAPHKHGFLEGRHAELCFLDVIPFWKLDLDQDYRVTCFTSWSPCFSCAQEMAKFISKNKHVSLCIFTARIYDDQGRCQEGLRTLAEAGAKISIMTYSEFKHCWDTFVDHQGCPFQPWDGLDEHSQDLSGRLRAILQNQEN
aDG glyco up: alpha-DG glycosylation activation; Pro5-aDG cells, alpha-DG glycosylation AlphaScreen (IIH6); 0% Pro5, 100% B10-LARGE cell signal; activation, % at 10 µM; hit rate 0.22% among 360,000; AID 624168;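 active = activation of at least 8% versus controls, or a plate z-score of at least 8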;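 note: Pro5 are CHO cells carrying HIG-tagged alpha-DG that lacks glycosylation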
aDG glyco conf: alpha-DG glycosylation activation, confirmation; activation, % at 10 µM (by protocol); Pro5-aDG cells, IIH6 AlphaLISA; scaled to LARGE-overexpressing B10 cells as 100%; hit rate 17% among 600; shares compounds with aDG glyco up;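 active = activation of at least 7% in one or more replicates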;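 note: cells exposed to compound for two days before detection; 0% = DMSO-treated Pro5 cells and 100% = DMSO-treated B10-LARGE cells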
* marks the source's active call; other numbers are inactive results.

Results for CCOC(=O)C1(C)CCCN(C(=O)c2ccc3ccccc3c2)C1 (configuration not stated) ?
rCAG RNA binder: 0; aDG glyco up: 1

Results for Cn1c(SCC(=O)N2CCCc3ccccc32)nnc1-c1ccccc1 ?
rCAG RNA binder: -5; ALR inh: -4; PHOSPHO1 inh: -4; A3A deaminase: -3; A3G deaminase: -7; aDG glyco up: 3.7*; aDG glyco conf: 0

What do the screens show for `CON(C)C(=O)C(C)(C)CC#CCN(CC#Cc1ccccc1)S(=O)(=O)c1ccc(C)cc1`?
rCAG RNA binder: 5

Results for CC12CCC(C(NC(=S)NN)C1=O)C2(C)C (configuration not stated) ?
rCAG RNA binder: 1; aDG glyco up: 27*; aDG glyco conf: 0

How did COc1cc(C(=O)C(=O)N2CCC(Cc3ccccc3)CC2)cc2ccccc12 do in these assays?
rCAG RNA binder: 6; aDG glyco up: 10*; aDG glyco conf: 0

Results for CCCCCCCCN1C(=O)[C@@H](CC(=O)N2CCCC2)C[C@@]2(C(=O)OC)C1=C[C@H](COCc1ccccc1)O[C@@H]2C ?
rCAG RNA binder: -1

How did Cc1ccc2nc(N(CCN3CCOCC3)C(=O)CCS(=O)(=O)c3ccccc3)sc2c1 do in these assays?
rCAG RNA binder: 0; ALR inh: 9; A3A deaminase: -5; A3G deaminase: -6; aDG glyco up: 2

What do the screens show for `C#CCN1CC(N2CCN(CCO)CC2)CS1(=O)=O` (configuration not stated)?
rCAG RNA binder: 0

How did Brc1cccc(-c2nc3c4ccccc4ccn3c2CC2CCCCC2)c1 do in these assays?
rCAG RNA binder: 5; aDG glyco up: 15*; aDG glyco conf: 5.8*

What do the screens show for `C=CCn1c(SCc2ccc(C#N)cc2)nnc1-c1ccco1`?
rCAG RNA binder: 2

What do the screens show for `COc1cccc(N2CCN(c3ccc([N+](=O)[O-])cn3)CC2)c1`?
rCAG RNA binder: -2; PHOSPHO1 inh: 34; A3A deaminase: 0; A3G deaminase: -2; aDG glyco up: 3.4*; aDG glyco conf: 0

What do the screens show for `Cc1ccccc1NC(=O)c1ccc(C)c(S(=O)(=O)Nc2cccnc2)c1`?
rCAG RNA binder: 2; ALR inh: -12; PHOSPHO1 inh: 38; A3A deaminase: 1; A3G deaminase: 17; aDG glyco up: 0

What do the screens show for `COc1cc2c(cc1OC)C(C(=O)O)C(c1ccc3c(c1)OCO3)N(C)C2=O` (configuration not stated)?
rCAG RNA binder: 4

What do the screens show for `CC(C)OCCCN(C)C1CCN(S(=O)(=O)c2ccc(-c3cc(C(F)(F)F)no3)s2)CC1`?
rCAG RNA binder: -5; ALR inh: 3; PHOSPHO1 inh: -29; A3A deaminase: -1; A3G deaminase: -4; aDG glyco up: 3.8*; aDG glyco conf: 1

Results for CCCCCCc1nc2ccccc2c(=O)n1NC(=O)c1c(O)c2c(n(CC(C)C)c1=O)CCCC2 ?
rCAG RNA binder: -1; PHOSPHO1 inh: -1; A3A deaminase: 5; A3G deaminase: 0; aDG glyco up: 6.3*; aDG glyco conf: 2

Results for O=C1c2ccccc2C(Nc2ccccc2)N1Cc1ccc2c(c1)OCO2 (configuration not stated) ?
rCAG RNA binder: -6; ALR inh: 7; PHOSPHO1 inh: 46; A3A deaminase: -1; A3G deaminase: -3; aDG glyco up: 0

How did O=C(NCCCN1CCOCC1)c1ccccc1NS(=O)(=O)c1cc([N+](=O)[O-])ccc1Cl do in these assays?
rCAG RNA binder: 27; ALR inh: -2; PHOSPHO1 inh: -2; A3A deaminase: -2; A3G deaminase: -6; aDG glyco up: 0

What do the screens show for `Cc1ccc(OCCCCNC2CCCCC2)c(C)c1`?
rCAG RNA binder: 2; ALR inh: -18; PHOSPHO1 inh: 42; A3A deaminase: -2; A3G deaminase: -7; aDG glyco up: 6.9*; aDG glyco conf: 1

Screening results: PubChem BioAssay, several laboratories
